Source: PubChem (National Center for Advancing Translational Sciences (NCATS))
The entries come from a sample that favours hits as a whole.
nsP2pro primary: CHIKV nsP2 protease inhibition, primary qHTS; Q8JUX6; FRET peptide cleavage, nsP2pro, fluorescence 1 h; Potency, µM (titrated, usually from 24.9 µM), for the others: at the highest dose activity change, negative = inhibition, hits mostly inhibitors; 31,000 tested, 1.1% active; AID 1964107; calls by dose curve; note: nearly all actives have a fitted effect of over 60% in size
Target sequence (Q8JUX6 whole entry, looked up): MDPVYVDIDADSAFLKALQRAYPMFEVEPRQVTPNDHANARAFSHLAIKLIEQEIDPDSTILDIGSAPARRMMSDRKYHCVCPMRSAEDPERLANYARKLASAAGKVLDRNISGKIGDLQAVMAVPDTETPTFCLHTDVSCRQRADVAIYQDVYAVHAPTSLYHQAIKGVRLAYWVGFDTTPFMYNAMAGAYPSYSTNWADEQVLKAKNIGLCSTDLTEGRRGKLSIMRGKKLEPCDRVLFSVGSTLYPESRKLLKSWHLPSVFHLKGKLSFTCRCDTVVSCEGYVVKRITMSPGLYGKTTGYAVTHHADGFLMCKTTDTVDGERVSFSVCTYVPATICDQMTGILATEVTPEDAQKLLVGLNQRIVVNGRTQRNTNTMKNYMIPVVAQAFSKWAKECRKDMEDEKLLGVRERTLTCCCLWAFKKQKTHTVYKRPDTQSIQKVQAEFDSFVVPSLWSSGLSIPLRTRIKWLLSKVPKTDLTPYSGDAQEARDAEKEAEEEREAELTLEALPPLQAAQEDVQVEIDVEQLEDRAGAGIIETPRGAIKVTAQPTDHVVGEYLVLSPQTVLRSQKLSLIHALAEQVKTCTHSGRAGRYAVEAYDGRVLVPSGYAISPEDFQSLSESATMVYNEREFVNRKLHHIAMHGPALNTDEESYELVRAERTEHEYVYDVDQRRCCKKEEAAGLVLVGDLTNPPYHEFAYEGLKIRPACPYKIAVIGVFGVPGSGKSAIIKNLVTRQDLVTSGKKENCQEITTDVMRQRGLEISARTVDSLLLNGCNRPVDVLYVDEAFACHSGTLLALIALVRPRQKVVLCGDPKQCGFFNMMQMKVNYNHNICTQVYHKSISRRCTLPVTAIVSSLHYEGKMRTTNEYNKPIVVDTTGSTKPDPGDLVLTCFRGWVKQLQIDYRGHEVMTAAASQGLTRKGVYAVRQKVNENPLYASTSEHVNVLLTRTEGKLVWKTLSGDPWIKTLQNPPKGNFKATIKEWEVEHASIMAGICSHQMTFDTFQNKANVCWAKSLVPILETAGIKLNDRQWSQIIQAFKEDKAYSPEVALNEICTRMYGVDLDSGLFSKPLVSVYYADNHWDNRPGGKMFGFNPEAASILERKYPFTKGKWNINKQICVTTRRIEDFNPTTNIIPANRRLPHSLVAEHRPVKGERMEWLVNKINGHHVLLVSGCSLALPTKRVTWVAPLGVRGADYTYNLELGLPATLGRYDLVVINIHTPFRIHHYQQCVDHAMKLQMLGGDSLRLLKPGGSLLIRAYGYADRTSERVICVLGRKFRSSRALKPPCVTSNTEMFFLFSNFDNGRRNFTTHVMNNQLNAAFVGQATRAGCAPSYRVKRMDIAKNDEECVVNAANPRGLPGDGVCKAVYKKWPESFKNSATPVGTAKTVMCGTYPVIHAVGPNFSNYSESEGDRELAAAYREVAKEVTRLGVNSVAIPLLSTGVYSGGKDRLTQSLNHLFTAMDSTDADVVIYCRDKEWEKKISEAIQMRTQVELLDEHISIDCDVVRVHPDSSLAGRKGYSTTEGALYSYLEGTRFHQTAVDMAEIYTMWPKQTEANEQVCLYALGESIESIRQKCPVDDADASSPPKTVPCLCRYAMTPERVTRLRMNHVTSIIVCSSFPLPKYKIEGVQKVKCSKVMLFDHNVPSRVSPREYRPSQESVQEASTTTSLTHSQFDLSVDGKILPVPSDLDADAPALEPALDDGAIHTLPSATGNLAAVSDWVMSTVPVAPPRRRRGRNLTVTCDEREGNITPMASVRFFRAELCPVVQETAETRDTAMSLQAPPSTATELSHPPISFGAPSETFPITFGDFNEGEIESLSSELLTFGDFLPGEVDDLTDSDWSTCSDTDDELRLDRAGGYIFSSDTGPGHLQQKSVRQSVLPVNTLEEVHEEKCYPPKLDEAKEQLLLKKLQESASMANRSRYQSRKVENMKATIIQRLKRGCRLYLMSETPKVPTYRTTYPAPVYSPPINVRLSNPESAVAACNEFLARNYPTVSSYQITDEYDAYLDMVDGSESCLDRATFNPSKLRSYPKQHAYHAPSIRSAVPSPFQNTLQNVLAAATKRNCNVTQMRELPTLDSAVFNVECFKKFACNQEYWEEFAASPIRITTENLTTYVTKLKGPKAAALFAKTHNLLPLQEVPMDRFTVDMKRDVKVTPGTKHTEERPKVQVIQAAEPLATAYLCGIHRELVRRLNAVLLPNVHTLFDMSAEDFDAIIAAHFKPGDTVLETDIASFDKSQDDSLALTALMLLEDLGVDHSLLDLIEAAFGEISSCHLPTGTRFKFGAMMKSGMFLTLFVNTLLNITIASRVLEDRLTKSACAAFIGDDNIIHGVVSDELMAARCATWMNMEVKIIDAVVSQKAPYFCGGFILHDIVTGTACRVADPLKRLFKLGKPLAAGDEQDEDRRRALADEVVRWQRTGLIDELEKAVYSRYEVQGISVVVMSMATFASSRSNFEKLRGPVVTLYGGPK
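Recombinant nsP2pro (150 nM) was preincubated with compound 15 min at room temperature in 10 mM Tris-HCl pH 8.0, 0.01% Tween 20. Peptide 2 FRET substrate (2.5 uM) was then added and fluorescence read after 1 h. Seven-point series, up to 25 uM.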
* = called active by the depositor; i = inactive; [ ] = remark or other dose. % is set by controls: 0 for no effect and ±100 for the full control effect; potency is the fitted concentration of half-maximal effect.

SMILES	nsP2pro primary
COCC(=O)N[C@@H]1CCC[C@@H](C(=O)NC2CC2)CC(=O)N(C)C1	i
Cc1cccc2ncc(C(=O)N3CCC4(CCNC(=O)CC4)CC3)c(=O)n12	i
COc1cccc(N2C(=O)NC(=NC3CCCC3)C23CCCN(C(=O)c2ccc(C)cc2)C3)c1 (stereo not drawn)	i
Cc1csc2nc(COC(=O)c3ccc(NC(=O)C(C)Oc4ccccc4)cc3)cc(=O)n12 (stereo not drawn)	-17%
Cc1nc([C@@H]2CN(S(=O)(=O)c3ccc4c(c3)CCCC4)C[C@H]2C(N)=O)n[nH]1	-8%
CC1CCc2c(N3CCC(O)CC3)c(F)cc3c(=O)c(C(=O)O)cn1c23 (stereo not drawn)	-4%
COc1ccc(OC)c(NC(=O)C2CCCN(S(=O)(=O)c3c(C)nn(C)c3C)C2)c1 (stereo not drawn)	-11%
CCC(C(=O)OCCN1CCOC(c2ccccc2)C1C)c1ccccc1 (stereo not drawn)	4%
COc1ccc(C(=O)N[C@@H]2c3ccccc3C3(CCNCC3)[C@H]2OC)c(C)c1	-1%
O=C1c2ccccc2NC(c2ccccc2O)N1Cc1ccccc1 (stereo not drawn)	-5%
O=C(NCc1cccc(F)c1)c1nc2c(o1)CCN(CC1CCCC1)CC2	3.5µM*
Cc1ccc(C)c(CSc2cn(CCNC(=O)c3cccs3)c3ccccc23)c1	-11%
O=C(O)c1cc(O)c2c(c1)[O][Bi][O]2	-4%[0.199 µM]
COC(=O)c1nc(NC(=O)Cn2nc3c(cc2=O)CCCC3)sc1C(C)C	1%
Cc1ccc(C(=O)N2CCCCC2)cc1NC(=O)c1nsc2ccccc12	-25%
OCCN1CCN(CCCN2c3ccccc3Sc3ccc(C(F)(F)F)cc32)CC1	25%
CCCCN1CCc2nc(N3CCN(C)CC3)ncc2C1	10µM*
CCOc1ccc(NC(=O)c2cnc(N3CCCCC3)c3ccccc23)cc1	2%
O=S(=O)(NCCSc1nnnn1-c1ccccc1)c1ccc(F)cc1	3%
Cn1cc(-c2cnc(Nc3ccc(F)cc3)c3c2CCO3)cn1	-5%[39.2 µM]
NC(N)=Nc1nc(CSCC/C(N)=N/S(N)(=O)=O)cs1	-6%
CNC[C@H](O)c1cccc(O)c1	2%
CCOCC(=O)N[C@@H]1CN(S(C)(=O)=O)C[C@H]1CN(C)C	-13%
O=C([C@H](Cc1ccc(O[S+](=O)([O-])c2ccccn2)cc1)N[S+](=O)([O-])c1cccc2cnccc12)N1CCN(c2ccccc2)CC1	-13%
CC(CCc1ccc(O)cc1)NCC(O)c1ccc(O)cc1 (stereo not drawn)	1%
SMILES	nsP2pro primary
O=C1N/C(=C\c2ccco2)C(=O)N1Cc1ccccc1	13µM*
CN1CCCN(C(=O)c2ccccc2F)c2ccccc21	-17%
O=C(Nc1ccc(F)c(C(F)(F)F)c1)Nc1nnc(C2CCCCC2)s1	-4%
CC(C)N[C@@H]1CCn2c(=O)[nH]c3cccc(c32)[C@H]1O	11µM*
CCOc1ccc(C(=O)Nc2ccc3nc(SCC(=O)N4CCCC4)sc3c2)cc1	-11%
CCN1CCCC1Cn1c(-c2ccccc2)nc2c(NCc3ccccc3)nc(C)nc21 (stereo not drawn)	-5%
CC1=C(C(=O)OCCN(Cc2ccccc2)c2ccccc2)C(c2cccc([N+](=O)[O-])c2)C(P2(=O)OCC(C)(C)CO2)=C(C)N1 (stereo not drawn)	1%
O=C(CCC1CCCC1)Nc1ccc(-c2nnc3n2CCCC3)cc1	5%
Cc1ccc(NS(=O)(=O)c2cc3c(cc2-c2cn[nH]c2)NC(=O)CO3)cc1C	i
CCCc1oc2ccc(NS(=O)(=O)c3ccc(OCC)cc3)cc2c1C(=O)OCC	-11%
O=C(O)c1ccc(-n2cccc2/C=C2\SC(=O)N(Cc3ccc(Br)cc3)C2=O)cc1	i
CN1CCN(c2nc3c(c(=O)[nH]2)CCN(Cc2cccnc2)CC3)CC1	i
COc1ccccc1N1CCN(C(c2ccc(Cl)cc2)c2nnc(-c3cccc(F)c3)o2)CC1 (stereo not drawn)	-13%
COCCNC(=O)C[C@@H]1C[C@@H](C(C)C)[C@H](CNC(=O)c2cnccn2)C=C1C	2%[39.2 µM]
N#Cc1ccc(N2C[C@@H]3OCC(=O)N(CC4CCCCC4)[C@@H]3C2)nc1	-3%[39.2 µM]
Cc1ccccc1C(=O)N1CCC(C(=O)N2CCC(c3nc4ncccc4[nH]3)CC2)C1 (stereo not drawn)	-14%
OCc1ccc(-c2ccc3ncnc(N4CCOCC4)c3c2)o1	13µM*
COc1cnccc1-c1nc(Nc2ccc(F)c(F)c2)c2ccccc2n1	1%
COc1ccccc1Oc1c(NS(=O)(=O)c2ccc(C(C)(C)C)cc2)nc(-c2ncccn2)nc1OCCO	21%
COC(=O)C[C@H]1C(C)(C)[C@H](OC(C)=O)C2CC3=C4CC(=O)O[C@@H](c5ccoc5)[C@]4(C)CCC3[C@@]1(C)C2=O (stereo partly drawn)	-2%[10 µM]
COc1ccc2ncc3c(-c4ccc(C)c(C)c4)nn(CC(=O)NC4CCCCC4)c3c2c1	-13%
CSc1ncc(Cl)c(C(=O)Nc2ccc(NC(C)=O)cc2)n1	63%
Cc1ccc(CN2CC[C@H](c3nnc(-c4ccco4)o3)C2)o1	2%[39.2 µM]
CCOc1ccc(C(=O)Nc2ccc(-c3nnc4n3CCCCC4)cc2)cc1OCC	10µM*
CCOC(=O)c1ccccc1C(=O)OCC	4%
SMILES	nsP2pro primary
COc1ccc(NC(=O)c2c(NC(=O)c3ccncc3)sc3c2CCC(C(C)(C)C)C3)cc1 (stereo not drawn)	-18%
CCc1ccc(NCc2cc3cc(OC)c(OC)cc3n(CC(=O)Nc3cc(C)ccc3C)c2=O)cc1	10µM*
COc1ccccc1C(=O)Nc1ccc(NC(=O)c2cccs2)cc1	-8%
CCc1nc2c(cnn2-c2ccc(C)cc2)c(=O)n1Cc1ccccc1	-19%
O=C(NCc1ccnc2[nH]ccc12)c1cccc(Br)c1	11µM*
CCOc1ccc(C(c2c(O)cc(C)n(CCOC)c2=O)N2CCN(c3ccccc3F)CC2)cc1 (stereo not drawn)	13µM*
Cc1ccn(CC(=O)N2CCCn3ccnc3C2c2cnn(C)c2)n1 (stereo not drawn)	-16%
CC(C)(C)OC(=O)NCc1nnc(-c2cc3ccccc3[nH]2)s1	2%
Cc1csc(NC(=O)c2nc3c(o2)CCN(Cc2ccccc2F)CC3)n1	13µM*
CCOC(=O)N1CCc2c(sc(NCc3cccs3)c2C(=O)Nc2cc(OC)ccc2OC)C1	11µM*
CN(C)c1ccc(CNc2nc(-c3ccco3)nn2C(=O)c2cccc([N+](=O)[O-])c2)cc1	-5%
Cc1c(P(=S)(c2ccccc2)c2ccccc2)c2ccccc2n1Cc1ccccc1	i
Cc1ccc(-n2nc3c(N4CCCC(C(=O)NCc5ccccc5C)C4)nnc(C)c3c2C)cc1 (stereo not drawn)	3%
COc1ccc(S(=O)(=O)N2CCN(S(=O)(=O)c3ccc(OC)cc3)CC2)cc1	1%
CCCN1CC2ON=C(C(=O)O)C2C1 (stereo not drawn)	13µM*
Cc1ccc(CSc2ncc(Cl)c(C(=O)NCc3ccccc3)n2)cc1	24%
